A word on the AC50: it is the concentration at which the activity in the assay is half-maximal.

The values below come from PubChem BioAssay (EPA / NIEHS).

Read-out in one experiment: TIMP1, TIMP1 (gene 7076)
The experiment in a line: LTEA_HepaRG_TIMP1: Life Technologies and Expression Analysis (LTEA) Assay for TIMP1 using HepaRG (AID 2283534; active = hit-call score of the fitted dose curve at least 0.9, where 1 is the maximum; inactive = score below 0.9). As to conditions: mRNA level, 48 h; actives raise or lower the signal. A digest of the protocol: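 Bidirectional change in TIMP1 transcript versus 0.5% DMSO, measured by TaqMan qRT-PCR with three housekeeping genes for normalization. HepaRG human liver cells dosed 48 h in duplicate, top concentration 100 uM with half-log dilutions.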

Read-out in experiment [1]: Tumor necrosis factor receptor 1 (TNFRSF1A), TNFRSF1A (gene 7132)
The experiment in a line: LTEA_HepaRG_TNFRSF1A: Life Technologies and Expression Analysis (LTEA) Assay for Tumor necrosis factor receptor 1 (TNFRSF1A) using HepaRG (AID 2283535; active = hit-call score of the fitted dose curve at least 0.9, where 1 is the maximum; inactive = score below 0.9). Conditions: mRNA level, 48 h; actives raise or lower the signal. A digest of the protocol:
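mRNA measured by qRT-PCR (TaqMan, Fluidigm arrays) against ACTB/GAPDH/POLR2A housekeepers after 48 h chemical exposure of HepaRG cells. Top concentration 100 uM, half-log 8-point series, duplicates; vehicle 0.5% DMSO, both fit directions.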

Read-out in experiment [2]: Thyroid Hormone Responsive (THRSP), THRSP (gene 7069)
The experiment in a line: LTEA_HepaRG_THRSP: Life Technologies and Expression Analysis (LTEA) Assay for Thyroid Hormone Responsive (THRSP) using HepaRG (AID 2283536; active = hit-call score of the fitted dose curve at least 0.9, where 1 is the maximum; inactive = score below 0.9). Conditions: mRNA level, 48 h; actives raise or lower the signal. Summed up: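 Differentiated human HepaRG cells were exposed in duplicate for 48 h in serum-free induction medium to eight concentrations (top 100 uM, half-log steps, 0.5% DMSO). Expression was quantified by TaqMan qRT-PCR, normalized to ACTB, GAPDH and POLR2A, with bidirectional fitting against DMSO.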

Read-out in experiment [3]: Cellular tumor antigen p53 (Homo sapiens) (UniProt P04637)
The experiment in a line: LTEA_HepaRG_TP53: Life Technologies and Expression Analysis (LTEA) Assay for Tumor Protein P53 (TP53) using HepaRG (AID 2283537; active = hit-call score of the fitted dose curve at least 0.9, where 1 is the maximum; inactive = score below 0.9). As to conditions: mRNA level, 48 h; actives raise or lower the signal. Summed up: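 Differentiated HepaRG cells in serum-free induction medium exposed 48 h in duplicate to 8 half-log concentrations, top 100 uM, 0.5% DMSO. TP53 mRNA by TaqMan qRT-PCR (Fluidigm), normalized to ACTB, GAPDH, POLR2A; fitted bidirectionally versus DMSO.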

Read-out in experiment [4]: UDP glucuronosyltransferase (UGT1A1), UGT1A1 (gene 54658)
The experiment in a line: LTEA_HepaRG_UGT1A1: Life Technologies and Expression Analysis (LTEA) Assay for UDP glucuronosyltransferase (UGT1A1) using HepaRG (AID 2283538; active = hit-call score of the fitted dose curve at least 0.9, where 1 is the maximum; inactive = score below 0.9). As to conditions: mRNA level, 48 h; actives raise or lower the signal. Summed up: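 Differentiated human HepaRG cells in serum-free induction medium were exposed in duplicate for 48 h to eight half-log concentrations up to 100 uM in 0.5% DMSO. UGT1A1 mRNA was quantified by TaqMan qRT-PCR, normalized to ACTB, GAPDH and POLR2A, and fitted bidirectionally against DMSO.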

Read-out in experiment [5]: UDP glucuronosyltransferase (UGT1A6), UGT1A6 (gene 54578)
The experiment in a line: LTEA_HepaRG_UGT1A6: Life Technologies and Expression Analysis (LTEA) Assay for UDP glucuronosyltransferase (UGT1A6) using HepaRG (AID 2283539; active = hit-call score of the fitted dose curve at least 0.9, where 1 is the maximum; inactive = score below 0.9). As to conditions: mRNA level, 48 h; actives raise or lower the signal. Summed up: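 Expression was quantified by TaqMan qRT-PCR on Fluidigm arrays with ACTB/GAPDH/POLR2A normalization and bidirectional fitting against 0.5% DMSO. HepaRG cells (~100,000/well) were treated in duplicate for 48 h at eight half-log concentrations up to 100 uM in serum-free induction medium.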

Read-out in experiment [6]: X-box binding protein 1 (XBP1), XBP1 (gene 7494)
The experiment in a line: LTEA_HepaRG_XBP1: Life Technologies and Expression Analysis (LTEA) Assay for X-box binding protein 1 (XBP1) using HepaRG (AID 2283540; active = hit-call score of the fitted dose curve at least 0.9, where 1 is the maximum; inactive = score below 0.9). As to conditions: mRNA level, 48 h; actives raise or lower the signal. Summed up: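 XBP1 transcript by qRT-PCR (housekeeping-normalized: ACTB, GAPDH, POLR2A) after 48 h chemical treatment of HepaRG cells, 8-point half-log series topping at 100 uM, vehicle 0.5% DMSO. Gain and loss of signal fitted relative to DMSO.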

A short description of experiment [7]: LTEA_HepaRG_LDH_cytotoxicity: Cytotoxicity Assessment in the Life Technologies and Expression Analysis (LTEA) Assay (AID 2283563).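 As to AC50: LDH activity released into spent culture medium as a marker of cell death.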 Summed up: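 LDH release into culture medium read after 48 h chemical treatment of HepaRG cells. Duplicate wells, eight-point half-log series topping at 100 uM, 0.5% DMSO vehicle and baseline.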
Experiment [8] is described as follows: TOX21_p53_BLA_p2_viability: Viability Assessment in the Tox21 HCT-116 p53 Agonism Beta-lactamase Assay, Phase 2 (AID 2283591).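 Also: compound exposure lasted 16 h at 37 °C; actives lower the ATP signal meaning cytotoxicity.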 A digest of the protocol: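 HCT-116 p53-bla cells (4000/well) rested 5 h at 37C, then received compounds in DMSO (217-fold dilution) for 16 h at 37C, 5% CO2. After the CCF4 read, CellTiter-Glo was added; ATP luminescence was read after 30 min at room temperature.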

Experiment [9] concerns the target Cellular tumor antigen p53 (Homo sapiens) (UniProt P04637). The experiment in a line: TOX21_p53_BLA_p2_ratio: Tox21 HCT-116 p53 Agonism Beta-lactamase Assay, Ratio, Phase 2 (AID 2283592). A digest of the protocol: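 Gain-of-signal p53 agonism was scored from the beta-lactamase FRET ratio (460/530 nm, 405 nm excitation) in HCT116 cells treated 16 h at 37C, 5% CO2, with DMSO serving as negative control and baseline.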

The nature of experiment [10]: TOX21_p53_BLA_p3_viability: Viability Assessment in the Tox21 HCT-116 p53 Agonism Beta-lactamase Assay, Phase 3 (AID 2283593).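 Also: cells exposed to compound for 16 h before reading.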 Summed up:
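HCT-116 cells (4000/well) rested 5 h at 37C, then got DMSO compounds by pin tool (217-fold dilution) for 16 h at 37C, 5% CO2. After the bla read, CellTiter-Glo was added and luminescence read at 30 min, room temperature.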

The target of experiment [11] is Cellular tumor antigen p53 (Homo sapiens) (UniProt P04637). The experiment in a line: TOX21_p53_BLA_p3_ratio: Tox21 HCT-116 p53 Agonism Beta-lactamase Assay, Ratio, Phase 3 (AID 2283596). Summed up:
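HCT116 p53-bla cells (4000/well) given compound in DMSO (217-fold dilution) after 5 h, incubated 16 h at 37C. CCF4-AM substrate 2 h at room temperature; 460/530 nm emission ratio, gain fitted against DMSO.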

Experiment [12] in a line: TOX21_p53_BLA_p4_viability: Viability Assessment in the Tox21 HCT-116 p53 Agonism Beta-lactamase Assay, Phase 4 (AID 2283597).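 Also: hits lower the luminescence signal meaning cytotoxicity.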 A digest of the protocol: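 Following a 16 h exposure at 37C, the treated HCT116 wells were first read for the FRET ratio. They were then lysed with CellTiter-Glo, and ATP luminescence was recorded after 30 min at room temperature.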
Experiment [13] concerns the target Cellular tumor antigen p53 (Homo sapiens) (UniProt P04637). The experiment in a line: TOX21_p53_BLA_p5_ratio: Tox21 HCT-116 p53 Agonism Beta-lactamase Assay, Ratio, Phase 5 (AID 2283599). A digest of the protocol: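 HCT-116 cells carrying a p53-inducible beta-lactamase reporter were seeded at 4000 cells/well and dosed after 5 h with compound in DMSO (217-fold dilution). After 16 h at 37C, CCF4-AM substrate was added for 2 h, and the 460/530 nm emission ratio was scored as gain-of-signal versus DMSO.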

Experiment [14] is described as follows: TOX21_p53_BLA_p5_viability: Viability Assessment in the Tox21 HCT-116 p53 Agonism Beta-lactamase Assay, Phase 5 (AID 2283600). Summed up:
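After the 460/530 nm beta-lactamase measurement, the wells received an ATP-detection luciferase reagent; signal was read 30 min later at RT. Compound treatment lasted 16 h on cells pre-incubated 5 h post-seeding.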

Experiment [15] has as its target Cellular tumor antigen p53 (Homo sapiens) (UniProt P04637). The experiment in a line: TOX21_p53_BLA_p4_ratio: Tox21 HCT-116 p53 Agonism Beta-lactamase Assay, Ratio, Phase 4 (AID 2283601). A digest of the protocol: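 HCT116 cells carrying an inducible beta-lactamase reporter were plated at 4000 cells/well, rested 5 h, then exposed to compounds in DMSO (217-fold dilution) for 16 h at 37C. CCF4-AM substrate was loaded 2 h at room temperature; 460/530 nm emission ratio scored gain-of-signal versus DMSO.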

The nature of experiment [16]: Tanguay_ZF_120hpf_MORT_legacy: (Legacy) Oregon State University Tanguay Lab 120 Hour Post-fertilization zebrafish Assay for Mortality (AID 2283633). A digest of the protocol: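 Static waterborne exposure from 6 to 120 hpf at 28C of single dechorionated wild-type (5D) embryos per well, 0.64% DMSO final. Death recorded present/absent by brightfield at 24 and 120 hpf.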

Experiment [17] is described as follows: Tanguay_ZF_120hpf_YSE_legacy: (Legacy) Oregon State University Tanguay Lab 120 Hour Post-fertilization zebrafish Assay for Yolk Sac Edema (AID 2283634). Summed up: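 Presence or absence of yolk sac edema was recorded at 120 hpf in surviving larvae. These were wild-type Tropical 5D embryos, chorion removed at 4 hpf, held in static exposure at 28C from 6 hpf with 0.64% DMSO vehicle.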

The nature of experiment [18]: Tanguay_ZF_120hpf_AXIS_legacy: (Legacy) Oregon State University Tanguay Lab 120 Hour Post-fertilization zebrafish Assay for Body Axis Malformation (AID 2283635).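 As to AC50: potency for an increased fraction of larvae scored with body axis malformation.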 Summed up: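 Binary scoring of axis defects at 120 hpf under brightfield, fitted positive versus DMSO. Tropical 5D embryos, chorion removed by pronase at 4 hpf, were singly exposed in sealed, dark plates at 28C from 6 hpf; DMSO 0.64% final.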

Experiment [19] in a line: ATG_XTT_Cytotoxicity: Cytotoxicity Assessment in the Attagene TRANS-FACTORIAL HepG2 Assay (AID 2283584). A digest of the protocol: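 Viability endpoint from XTT after 24 h chemical exposure of reporter-transfected human HepG2 liver cells; signal loss fitted relative to DMSO negative control.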

Where “and” joins values, the source holds several entries; their conditions need not be identical. Equal values may be shown once. Inconclusive results are not listed. Some compounds were tested as several samples or in several runs, with calls that do not always agree. Calls of active or inactive are those of the source. The calls were made as follows, unless noted: active = hit-call score of the fitted dose curve at least 0.9, where 1 is the maximum; inconclusive = response in the unintended direction; inactive = score below 0.9.

Chain of Cellular tumor antigen p53 (Homo sapiens) (P04637 whole entry, looked up): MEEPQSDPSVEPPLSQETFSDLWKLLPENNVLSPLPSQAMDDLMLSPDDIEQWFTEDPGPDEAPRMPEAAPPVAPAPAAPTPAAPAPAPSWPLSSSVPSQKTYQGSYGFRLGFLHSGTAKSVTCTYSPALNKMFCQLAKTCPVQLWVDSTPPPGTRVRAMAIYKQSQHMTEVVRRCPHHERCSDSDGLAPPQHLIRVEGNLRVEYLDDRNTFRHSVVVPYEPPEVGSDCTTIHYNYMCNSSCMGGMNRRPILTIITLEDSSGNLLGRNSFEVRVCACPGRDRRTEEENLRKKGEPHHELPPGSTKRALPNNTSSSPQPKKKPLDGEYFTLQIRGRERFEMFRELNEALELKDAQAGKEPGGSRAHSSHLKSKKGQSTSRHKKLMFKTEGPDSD

With `O=C(Nc1ccc([N+](=O)[O-])cc1Cl)c1cc(Cl)ccc1O`, the half-maximal activity concentration (AC50) was 3.18 µM (active) with TIMP1, TIMP1 (gene 7076); 10.1 µM (active) in experiment [1]; 3.65 µM (active) in [4]; 3.63 µM (active) in experiment [5]; 1.97 µM (active) in experiment [6]; 4.38 µM (active) in [7]. Further, the concentration at half-maximal activity (AC50) was 129 nM (active) and 152 nM (active) in experiment [8]; 234 nM (active) and 140 nM (active) in [9]; 159 nM (active) and 156 nM (active) in [10]; 299 nM (active) and 230 nM (active) in [11]; 235 nM (active) and 92 nM (active) in experiment [12]; 315 nM (active) and 320 nM (active) in experiment [13]. The half-maximal activity concentration (AC50) in [14] is 0.174 µM (active); in [15], 317 nM (active). The molecule was classed as inactive in experiment [2], in [3], in experiment [14], in [15], in [16] and in experiment [17]. In experiment [18], the call was inactive.
`Oc1ccc(C(c2ccc(O)cc2)C(Cl)(Cl)Cl)cc1`: the AC50 with TIMP1, TIMP1 (gene 7076) was 79.2 µM (active); in experiment [1], 87.3 µM (active); in [3], 90.4 µM (active); in [4], 88.5 µM (active); in experiment [5], 79.2 µM (active); in experiment [6], 74.1 µM (active). Further, the concentration at half-maximal activity (AC50) was 76.4 µM (active) in [7]; 54.6 µM (active) and 45.9 µM (active) in experiment [8]; 72.9 µM (active) and 69.1 µM (active) in [9]; 46.1 µM (active) in [10]; 72.1 µM (active) and 74.2 µM (active) in experiment [11]; 38.3 µM (active) and 80.7 µM (active) in experiment [12]. In addition, the AC50 in [13] was 80.8 µM (active) and 85.1 µM (active); in experiment [14] it was 66.7 µM (active); in [15], 64.5 µM (active) and 82.7 µM (active); in [18] it was 63.4 µM (active). Besides, the outcome in experiment [2], in experiment [19], in [10], in [14], in experiment [16] and in [17] was inactive.
Consider `CCCCC(CC)CN1C(=O)C2C3C=CC(C3)C2C1=O` (stereo unspecified), for which the outcome with TIMP1, TIMP1 (gene 7076) was “inactive”; in experiment [1] it was “inactive”; in experiment [3], “inactive”; in [5], “inactive”; in experiment [6], “inactive”; in [7], “inactive”. Besides, the call in experiment [19], in experiment [8], in [9], in experiment [13], in experiment [14] and in [15] was inactive. The molecule was classed as inactive in [16], in experiment [17] and in experiment [18]. The concentration at half-maximal activity (AC50) is 22.9 µM (active) in [2], 88.5 µM (active) in [4] and 73.3 µM (active) in experiment [12].
